Source: PubChem BioAssay (NCATS)
Where “and” joins values, the source holds several entries; their conditions need not be identical. Equal values may be shown once. Unmarked numbers belong to inactive results. Calls follow the shape of the dose curve; as a rule, active = well fitted activation curve with a large enough effect; inconclusive = small, poorly fitted or top-dose-only effect; inactive = flat fitted curve, though single readings scatter.

Molecular target: Peroxisome proliferator-activated receptor alpha (Homo sapiens) (UniProt Q07869)
Sequence (Q07869 whole entry, looked up): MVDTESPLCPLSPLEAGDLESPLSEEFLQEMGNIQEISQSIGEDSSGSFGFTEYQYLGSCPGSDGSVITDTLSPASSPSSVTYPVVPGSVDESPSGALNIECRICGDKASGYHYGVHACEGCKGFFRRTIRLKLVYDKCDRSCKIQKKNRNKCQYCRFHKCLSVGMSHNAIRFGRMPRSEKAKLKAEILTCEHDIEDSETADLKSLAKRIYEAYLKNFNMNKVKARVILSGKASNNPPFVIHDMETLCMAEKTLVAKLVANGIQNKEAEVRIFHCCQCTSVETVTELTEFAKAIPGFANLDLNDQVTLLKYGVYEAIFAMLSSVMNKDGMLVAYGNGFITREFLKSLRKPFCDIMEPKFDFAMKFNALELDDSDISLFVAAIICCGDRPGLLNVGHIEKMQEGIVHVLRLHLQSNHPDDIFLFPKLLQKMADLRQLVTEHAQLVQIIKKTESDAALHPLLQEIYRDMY
Assay: qHTS assay for small molecule agonists of the peroxisome proliferator-activated receptor alpha (PPARalpha) signaling pathway (AID 651778); also: % of control where 0% means no effect
Conditions: PathHunter PPARalpha complementation, chemiluminescence, 6 h; active compounds read high
Excerpt: National Center for Advancing Translational Sciences [NCATS]
NIH Chemical Genomics Center [NCGC]
U.S. Environmental Protection Agency [EPA]
National Institutes of Environmental Health Sciences [NIEHS]
National Toxicology Program [NTP]
The Peroxisome proliferator-activated receptors (PPARs) are lipid-activated transcription factors of the nuclear receptor superfamily with three distinct subtypes (alpha, garmma and beta/delta). All these subtypes heterodimerize with retinoid X receptor and have different physiological functions. PPARalpha is highly expressed in tissues with high rates of mitochondrial fatty acid oxidation, such as liver, heart, muscle, kidney and cells of the arterial wall. PPARalpha is a major regulator of lipid metabolism and energy homeostasis.
A cell based assay was used to identify activators of PPARalpha. The assay detects binding of a ligand to PPARalpha leading to its activation, translocation and complementation thus forming a functional enzyme capable of hydrolyzing the substrate molecule and generating chemiluminescent signal.
2,000 cells in 6 uL/well were dispensed into white wall/solid bottom 1536-well plates using a Multidrop Combi (Thermo Scientific) dispenser. After incubation 37 C and 5% CO2 overnight, 23 nL compound or DMSO only were transferred by a pin tool. The plates were incubated for 6 hr at 37 C and 5% CO2. 3 ul PathHunter detection reagent (Discoverx) was then added to each well and following 60 min incubation at room temperature, chemiluminescence was quantified on a ViewLux CCD-based plate reader.

| Compound | max response |
| --- | --- |
| CC(=O)OC(C)=O | -5.07% |
| C=C(C)C1CC=C(C)C(OC(C)=O)C1 (stereo not given) | -3.58% |
| Nc1nc2ccccc2[nH]1 | -2.62% |
| NC(=O)c1ccccc1[N+](=O)[O-] | -0.939% |
| Cc1cc(C)cc(N)c1 | -1.33% |
| CCCCCCCCC/C=C/CC1CC(=O)OC1=O (stereo not given) | 0.153% |
| CCOc1ccc(NC(C)=O)cc1N | -2.02% |
| Cc1ccc2cccnc2c1 | -8.31% |
| CC=C(Cl)Cl | -5.05% |
| Clc1ccccn1 | -1.35% |
| CC/C(C)=N/O | 1.72% |
| O=C(O)c1ccc(CO)o1 | 15% |
| CC(=O)OCCC(C)C | -9.14% |
| CC(=O)Nc1ccc(N)cc1 | 0.154% |
| CCOCCO | -5.75% |
| C1CCOC1 | -1.78% |
| O=[N+]([O-])c1ccccc1CCO | -1.29% |
| CC(=O)C1(C)CC2=C(CCCC2(C)C)CC1C (stereo not given) | -0.376% |
| COC(=O)CC#N | -2.71% |
| NC=O | -1.01% |

| Compound | max response |
| --- | --- |
| COc1cccc(N)c1 | -3.67% |
| CCOCC(=O)O | -1.55% |
| C=CCCCCCC | -3.21% |
| Cc1cc(C)cc(O)c1 | -2.86% |
| CCCCCCCCCCCCOCC1CO1 (stereo not given) | -0.128% |
| Cc1ccccc1Br | -3.06% |
| Nc1cc([N+](=O)[O-])ccc1C(=O)O | -7.92% and -2.55% |
| C=C(C)C(=O)OCCCCCCCCCC | -0.186% |
| O=C1C=CCCC1 | 2.89% |
| C=C(C)C(=O)OCC(C)O (stereo not given) | -1.16% |
| C/C(C=O)=C/c1ccccc1 | -3.84% |
| Nc1ccccc1S(=O)(=O)O | -3.61% |
| CCCCC(=O)N(C)C | -3.71% |
| c1ccc2n[nH]nc2c1 | -6.33% |
| CC(C)(O)CCC(C)(C)O | -3.81% |
| O=[N+]([O-])c1ccc2nc[nH]c2c1 | -4.28% |
| C/C=C1\CC2C=CC1C2 (stereo not given) | -5.32% |
| Cc1ccc(C)c(O)c1 | -1.27% |
| O=C1OC(=O)c2c(Br)c(Br)c(Br)c(Br)c21 | 0.713% and 0.326% |
| Cc1ccc(C)o1 | -7.85% |
